According to PubChem BioAssay AID2685 (National Center for Advancing Translational Sciences (NCATS), 2010):
The whole screen tested about 320,000 compounds, of which about 2,100 (0.66%) were called active. Another 53% or so got no clear call; they are omitted. Calls follow the shape of the dose curve; as a rule, active = well fitted inhibition curve with a large enough effect in the signal ratio, with a control signal flat (not every such curve was filed as active); inconclusive = small, poorly fitted or top-dose-only effect, or effect the other way, or a change in a side signal; inactive = flat fitted curve, though single readings scatter; the % refers to the signal ratio. For the sample, actives were picked, then their nearest neighbours and some compounds at random.

Test: qHTS Assay for Lipid Storage Modulators in Drosophila S3 Cells;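 as to cell number change: cells counted by Cell Tracker Red CMTPX staining in the red channel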; as to lipid storage change, negative = inhibition: % is scaled to controls: 0 for no effect and ±100 for the full control effect
Details: BODIPY lipid droplet fluorescence, 18-24 h, cells fed with added oleic acid; cell number change: measured here: cell count max response; series mostly up to 46.1 µM; lipid storage change, negative = inhibition: at the top concentration
Excerpt: NIH Molecular Libraries Probe Production Centers Network [MLPCN] NIH Chemical Genomics Center [NCGC] MLPCN Grant: 1 R03 MH085686-01 Assay Submitter (PI): Beller, Mathias; Max-Planck-Institut fur Biophysikalische Chemie NCGC Assay Overview: Storing lipids as a reservoir for energy or the anabolism of elementary metabolites is a common feature of probably all cells and is conserved from bacteria to humans. The universal cellular lipid storage organelle is the so-called lipid storage droplet (LD). Although ubiquitous, LDs share a simple structure composed of a hydrophobic core that harbors the storage lipids, which is shielded by a droplet-specific phospholipid monolayer to which proteins are attached. The current model of LD biogenesis involves an incorporation of the lipid core into the membrane leaflets of the endoplasmic reticulum (ER) followed by a subsequent budding-like maturation of a LD, which ultimately pinches off. Once released, LD volume can increase by localized lipogenesis or fusion of existing droplet. Storage lipids are re-mobilized enzymatically by lipase activity. Lipase regulation in the adipocyte is heavily studied and involves multiple components including catecholamine signaling, the LD-associated proteins Perilipin and comparative gene identification (CGI-58) and at least two lipases named hormone sensitive lipase (HSL) and adipocyte triglyceride lipase (ATGL). LD regulation outside of the adipocyte is poorly understood and only few components are known. However, there is an urgent need to learn more about ectopic fat depots as mislocalized storage of lipids, for example in the liver or muscle, is an eminent health problem associated with insulin resistance or the metabolic syndrome. We developed a laser-scanning cytometer assay to enable 1,536-well screening and combined the results of the small molecules screen with an RNAi database based on lipid storage.
Triacsin C (Sigma-Aldrich T-4540), an inhibitor of long-chain fatty acyl CoA synthetase that blocks synthesis of triglycerides, was used as a positive control for lipid under-storage. A total of 23 nL of compound solution of different concentrations were transferred to the assay plates using a Kalypsys pin tool equipped with a 1,536-pin array containing 10-nL slotted pins (FP1S10, 0.457-mm diameter, 50.8 mm long; V&P Scientific). One microliter of oleic acid (400 uM) was added, and the plate was lidded with stainless steel rubber gasket lined lids containing pinholes. […] Fluorescence was detected by excitation of the fluorophores with a 488-nm laser on an Acumen Explorer (TTP Lab Tech). The total intensity in channel 2 (500-530 nm) reflected lipid droplet accumulation. Cells were detected using channel 3 (575-640 nm) with 5-um width and 100-um depth filters. The ratio of the number of objects in PMT channel 2 over the number of objects in PMT channel 3 was also calculated. Percent activity was computed relative to an internal control (100% inhibited lipid droplet deposition due to the presence of 20 uM Triacsin C), which was added to 32 wells/plate.
Potency is read from the fitted curve at half-maximal effect.

Compound | lipid storage change, negative = inhibition | cell number change [%] | Potency | outcome
O=C(Nc1ccc2ccccc2c1)c1ccc2[nH]c(=O)c(=O)[nH]c2c1 | -0.0479% (inactive) | -10.4 | – | –
Fc1ccc(-n2c(CN3CCCCC3)n[nH]c2=S)cc1 | – | -100 | 1.64 µM (active) | –
CC(=O)c1c(C)[nH]c(C(=O)Nc2nc(C)cs2)c1C | -4.83% (inactive) | -7.81 | – | –
CCCCN(C(=O)c1ccc(NC2CC2)c([N+](=O)[O-])c1)c1c(N)n(CCCC)c(=O)[nH]c1=O | 2% (inactive) | – | – | –
COc1ccc(OC)c(S(=O)(=O)N2CCC(C(=O)N3CCCCCC3)CC2)c1 | – | 10.5 | – | inactive
CCOc1ccc(C(C)=O)cc1COc1ccc(-c2nnco2)cc1 | – | – | 1.84 µM (active) | –
CC(=O)c1cn(CC(=O)NCC2CCCO2)c2ccccc12 (stereo not drawn) | 18% (inactive) | 3.78 | – | –
C=CCn1c(=S)[nH]c2scc(-c3ccco3)c2c1=O | 1.25% (inactive) | 8.4 | – | –
CCOC(=O)c1c(NC(=O)c2cccnc2)sc(C(C)=O)c1C | 2.48% (inactive) | 5.18 | – | –
Cn1c(=O)c(/C=C/c2ccc(F)cc2)nc2ccccc21 | -6.81% (inactive) | -1.08 | – | –
COc1ccc(CCNc2ncnc3c2c(C)c(C)n3CCO)cc1OC | – | -9.63 | – | inactive
O=C(CCN1C(=O)/C(=C/c2ccccc2)SC1=S)Nc1ccccn1 | 21% (inactive) | -0.917 | – | –
Cc1ccc(NC(=O)c2cccs2)cc1NC(=O)c1cccc(F)c1 | 16.8% (inactive) | 9.07 | – | –
COc1cccc2cc(C(=O)Oc3ccccc3)c(=O)oc12 | -22.4% (inactive) | -11.3 | – | –
COc1ccc(-c2noc(CCC(=O)NCc3cccnc3)n2)cc1OC | 27.8% (inactive) | -15.7 | – | –
O=C(/C=C/c1ccc([N+](=O)[O-])cc1)c1ccco1 | – | -5.18 | – | inactive
COc1ccc(NC2CCCN(C(=O)CCOc3ccccc3)C2)cc1 (stereo not drawn) | – | 2.67 | – | inactive
NNC(=O)CC(=O)NC1(Cc2ccc(O)cc2)CCCCC1 | 21.8% (inactive) | 4.44 | – | –
CC(=O)N1N=C(c2ccncc2)OC12CCCC2 | – | -12.2 | 16.4 µM (active) | –
O=C(O)c1cccnc1NC1CCCC1 | – | -16 | 20.6 µM (active) | –
C/C(=N\NC(=O)c1ccccc1OCc1ccc(F)cc1)c1ccccn1 | -3.9% (inactive) | -7.7 | – | –

Compound | lipid storage change, negative = inhibition | cell number change [%] | Potency | outcome
COc1ccc([C@@H]2[C@@H]3C(=O)N(C(C)(C)C)C(=O)[C@@H]3[C@]3(C)C(=O)N(c4ccc(C(F)(F)F)cc4)C(=O)N23)cc1 | -1.6% (inactive) | 14.7 | – | –
Cc1nn(C)c(=S)n1-c1ccc(Cl)cc1 | -1.67% (inactive) | 4.59 | – | –
O=C(c1c[nH]c(C(=O)C(Cl)(Cl)Cl)c1)c1ccccc1Br | -13.6% (inactive) | 7.04 | – | –
c1ccc(-c2cnn3c(-c4ccccc4)c(-c4ccccc4)nc3n2)cc1 | – | -3.03 | 3.26 µM (active) | –
COc1ccccc1N1CCN(CC(O)COc2ccc3c(c2)CCC3)CC1 (stereo not drawn) | -12.6% (inactive) | 1.49 | – | –
COc1cc(S(=O)(=O)N(Cc2cccnc2)Cc2cccc(OC)c2OC)ccc1-n1cnnn1 | -2.65% (inactive) | -1.62 | – | –
OC(CN1CCN(Cc2ccccc2)CC1)c1ccc(F)cc1 (stereo not drawn) | 2.63% (inactive) | 22.1 | – | –
COc1ccccc1NC(=O)C1CCCN(S(=O)(=O)c2ccccc2)C1 (stereo not drawn) | – | -11 | 5.8 µM (active) | –
O=C(COC(=O)CSc1cc(Cl)ccc1Cl)Nc1ncc(C(F)(F)F)cc1Cl | 5.87% (inactive) | 1.5 | – | –
CCOc1ccccc1NC(=O)CSc1n[nH]c(N)n1 | 7.41% (inactive) | 13.9 | – | –
Cc1nc2c(sc3nc(N4CCOCC4)c4c(c32)CC(C)(C)OC4)c(-c2ccc(Cl)cc2)c1C(=O)O | – | -7.08 | 16.4 µM (active) | –
Cc1nn(S(=O)(=O)N2CCOCC2)c(C)c1Br | -9.45% (inactive) | -1.55 | – | –
C=C(C)C(=O)N1CC2(CC(c3cccc(NC(=O)CC(c4ccccc4)c4ccccc4)c3)=NO2)C[C@H]1C(N)=O (stereo partly drawn) | 7.73% (inactive) | -5.55 | – | –
Nn1c(SCC(=O)NC2CCCCC2)nnc1-c1ccc(Cl)cc1 | -4.17% (inactive) | 17.9 | – | –
CC(C(=O)N1CCCC1)N(c1ccccc1)S(C)(=O)=O (stereo not drawn) | 18.2% (inactive) | -11.5 | – | –
COc1ccc2c(c1)c(CC(=O)OCC(N)=O)c(C)n2C(=O)c1ccc(Cl)cc1 | 20.6% (inactive) | -0.195 | – | –
Cc1cnc(C(=O)N2CCCC(C(=O)c3cccc(OC(C)C)c3)C2)cn1 (stereo not drawn) | 2.98% (inactive) | -12.5 | – | –
O=C(c1cc(C2CC2)nn1-c1ccccc1)N1CCN(S(=O)(=O)c2ccccc2)CC1 | – | -11.8 | 16.4 µM (active) | –
Cc1cc(C)nc(/N=C(\NC(=O)C(C)(C)C)Nc2ccccc2)n1 | 16.5% (inactive) | 7.69 | – | –
CN(CCCNC(=O)COc1cc(=O)n(C)c2ccccc12)Cc1ccccc1 | – | 1.19 | – | inactive
C(=N\N1CCN(Cc2ccccc2)CC1)/c1cccnc1 | 10.3% (inactive) | 3.04 | – | –

Compound | lipid storage change, negative = inhibition | cell number change [%] | Potency | outcome
CC1CCCCC1NC(=O)CSc1nc2ccccc2[nH]1 (stereo not drawn) | 5.65% (inactive) | 3.6 | – | –
COc1ccc(OC)c(Cc2nnc(CCC(=O)NC3CCCCC3)o2)c1 | -8.81% (inactive) | -6.11 | – | –
Cc1noc(C)c1S(=O)(=O)N1CCC(C(N)=O)CC1 | 12.8% (inactive) | -15.5 | – | –
COc1ccc(NC(=O)Nc2ccc3c(c2)CCC3)c(OC)c1 | -7.77% (inactive) | 9.57 | – | –
O=S(=O)(NCC(c1ccco1)N1CCN(c2ccccc2F)CC1)c1ccccc1 (stereo not drawn) | 15.1% (inactive) | 26.9 | – | –
Cc1cccc(C(=O)Nc2ccc(N3CCN(S(C)(=O)=O)CC3)cc2)c1 | -0.275% (inactive) | 1.55 | – | –
N/C(CCN1CCOCC1)=N/O | -0.675% (inactive) | -8.53 | – | –
COc1cccc(/C=N/NC(=O)c2nc(-c3ccccc3)cc(-c3ccccc3)n2)c1O | 5.35% (inactive) | -7.98 | – | –
COc1ccc(C(=O)NNC(=O)c2cc3cc(OC)ccc3oc2=O)cc1 | 0.203% (inactive) | 12.8 | – | –
CC(=O)N1CCN(S(=O)(=O)c2cccc(C(=O)OCc3cccc(F)c3)c2)CC1 | – | -11.8 | 6.51 µM (active) | –
CC(=O)N(C)C1=C(N2CCOCC2)C(=O)c2ccccc2C1=O | -6.67% (inactive) | 0.283 | – | –
CCOc1ccc(Br)cc1S(=O)(=O)NCc1ccncc1 | 15.6% (inactive) | 3.33 | – | –
O=c1c(Cl)c(N2CCNCC2)cnn1C12CC3CC(CC(C3)C1)C2 | 1.07% (inactive) | 5.13 | – | –
CC(=O)c1nnn(-c2ccccc2C#N)c1C | -0.571% (inactive) | 25.6 | – | –
CCCC1(C(=O)OCC)NC(c2ccc(O)cc2)C2C(=O)N(c3ccc4c(c3)OCCO4)C(=O)C21 (stereo not drawn) | – | – | 18.4 µM (active) | –
Cc1ccc2nc3c(cc(C(=O)NCc4ccco4)c(=N)n3Cc3ccco3)c(=O)n2c1 | -7.54% (inactive) | -5.34 | – | –
O=C(C1CSC2(c3ccc(F)cc3)CCC(=O)N12)N1CCCCCC1 (stereo not drawn) | – | -5.6 | 18.4 µM (active) | –
CCC1(C(=O)OC)NC(c2ccco2)C2C(=O)N(c3ccc(C)cc3)C(=O)C21 (stereo not drawn) | – | -0.0174 | 29.1 µM (active) | –
COc1ccc(/C=C2/C(=N)N3C(=NC2=O)Sc2cc(S(C)(=O)=O)ccc23)cc1OC | -5.29% (inactive) | 20.5 | – | –
CCCCCCC(=O)Oc1ccc(N2C(=O)CCC2=O)cc1 | 0.0787% (inactive) | -4.94 | – | –
COc1cccc(/C=C2\SC(=S)N(CCCC(=O)N3CCCC3)C2=O)c1 | -27.9% (inactive) | 19.2 | – | –
